Test results: PubChem BioAssay (EPA / NIEHS)
The source made the active and inactive calls. Rule for the calls: active = hit-call score of the fitted dose curve at least 0.9, where 1 is the maximum; inactive = score below 0.9.

Columns and labels:
Conditions in all cases: mRNA level, 48 h; actives raise or lower the signal
[1] = read-out: Fatty acid synthase (Homo sapiens) (UniProt P49327); assay: LTEA_HepaRG_FASN: Life Technologies and Expression Analysis (LTEA) Assay for Fatty Acid Synthase (FASN) using HepaRG (AID 2283448)
Outline: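 FASN transcript measured by TaqMan qRT-PCR, normalised to three housekeeping genes, after 48 h chemical exposure of HepaRG cells. Eight-point half-log series from 100 uM in 0.5% DMSO, duplicates; gain or loss fitted against vehicle.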

[2] = read-out: Cyclin Dependent Kinase Inhibitor 1A (CDKN1A), CDKN1A (gene 1026); assay: LTEA_HepaRG_CDKN1A: Life Technologies and Expression Analysis (LTEA) Assay for Cyclin Dependent Kinase Inhibitor 1A (CDKN1A) using HepaRG (AID 2283450)
Outline: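 HepaRG, 48 h dosing, 8-pt half-log series from 100 uM top, 0.5% DMSO vehicle, duplicates. Readout: TaqMan qRT-PCR of CDKN1A transcript, housekeeping-normalized (ACTB, GAPDH, POLR2A). Up/down curve fit relative to DMSO.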

[3] = read-out: Cyclin D1 (CCND1), CCND1 (gene 595); assay: LTEA_HepaRG_CCND1: Life Technologies and Expression Analysis (LTEA) Assay for Cyclin D1 (CCND1) using HepaRG (AID 2283451)
Outline: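 qRT-PCR (Fluidigm 96.96 array) read-out of transcript level, housekeeping-normalized (ACTB/GAPDH/POLR2A). HepaRG cells, 48 h chemical exposure, 8-point half-log series from 100 uM, 0.5% DMSO vehicle; gain or loss relative to DMSO baseline.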

[4] = read-out: catalase (CAT), CAT (gene 847); assay: LTEA_HepaRG_CAT: Life Technologies and Expression Analysis (LTEA) Assay for catalase (CAT) using HepaRG (AID 2283452)
Outline: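 HepaRG cells in serum-free induction medium, 0.5% DMSO vehicle, exposed 48 h in duplicate over 8 half-log concentrations from 100 uM. CAT mRNA measured by qRT-PCR, normalized to ACTB, GAPDH, POLR2A; bidirectional fit versus DMSO.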

[5] = read-out: flavin-containing dimethylaniline monooxygenases 3 (FMO3), FMO3 (gene 2328); assay: LTEA_HepaRG_FMO3: Life Technologies and Expression Analysis (LTEA) Assay for flavin-containing dimethylaniline monooxygenases 3 (FMO3) using HepaRG (AID 2283453)
Outline: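 FMO3 transcript quantified by TaqMan qRT-PCR against three housekeeping genes after 48 h chemical exposure of HepaRG cells. Eight-point half-log series, top 100 uM, 0.5% DMSO vehicle; phenobarbital 1mM induction control; up- or down-regulation fitted.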

[6] = read-out: Cytochrome P450 (CYP1A1), CYP1A1 (gene 1543); assay: LTEA_HepaRG_CYP1A1: Life Technologies and Expression Analysis (LTEA) Assay for Cytochrome P450 (CYP1A1) using HepaRG (AID 2283454)
Outline: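 qRT-PCR read-out: CYP1A1 transcript normalized to three housekeeping genes, fitted bidirectionally against 0.5% DMSO vehicle baseline. Human HepaRG cells, 48 h chemical exposure, 8-point half-log series topping at 100 uM.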

[7] = read-out: Forkhead box O1 (FOXO1), FOXO1 (gene 2308); assay: LTEA_HepaRG_FOXO1: Life Technologies and Expression Analysis (LTEA) Assay for Forkhead box O1 (FOXO1) using HepaRG (AID 2283456)
Outline: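 HepaRG, 48 h exposure, 8-pt half-log series from 100 uM in 0.5% DMSO, duplicates; Fluidigm qRT-PCR mRNA, housekeeping-normalised; bidirectional fit vs DMSO baseline.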

[8] = read-out: growth arrest and DNA damage 45 (GADD45A), GADD45A (gene 1647); assay: LTEA_HepaRG_GADD45A: Life Technologies and Expression Analysis (LTEA) Assay for growth arrest and DNA damage 45 (GADD45A) using HepaRG (AID 2283458)
Outline: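 GADD45A expression was measured by TaqMan qRT-PCR against three housekeeping genes (ACTB, GAPDH, POLR2A) after 48 h treatment of HepaRG cells. Eight-point half-log series up to 100 uM in 0.5% DMSO, run in duplicate.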

[9] = read-out: Forkhead box O3 (FOXO3), FOXO3 (gene 2309); assay: LTEA_HepaRG_FOXO3: Life Technologies and Expression Analysis (LTEA) Assay for Forkhead box O3 (FOXO3) using HepaRG (AID 2283459)
Outline: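 qRT-PCR readout of FOXO3 transcript, normalized to three housekeeping genes (ACTB, GAPDH, POLR2A); gain or loss fitted against 0.5% DMSO vehicle. HepaRG cells, 48 h chemical exposure, 8-point half-log series, top 100 uM.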

[10] = read-out: ABC Transporter (ABCC3), ABCC3 (gene 8714); assay: LTEA_HepaRG_ABCC3: Life Technologies and Expression Analysis (LTEA) Assay for ABC Transporter (ABCC3) using HepaRG (AID 2283462)
Outline: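 qRT-PCR read-out of ABCC3 transcript, normalized to three housekeeping genes (ACTB, GAPDH, POLR2A), after 48 h chemical exposure of human HepaRG cells. Eight half-log concentrations, highest 100 uM, in 0.5% DMSO; gain or loss fitted relative to DMSO baseline.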

[11] = read-out: ABC Transporter (ABCB11), ABCB11 (gene 8647); assay: LTEA_HepaRG_ABCB11: Life Technologies and Expression Analysis (LTEA) Assay for ABC Transporter (ABCB11) using HepaRG (AID 2283463)
Outline: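 HepaRG, 48 h exposure, 8-pt half-log CRC top 100 uM, 0.5% DMSO vehicle, duplicates. Readout: TaqMan qRT-PCR of ABCB11 mRNA, housekeeping-normalized (ACTB/GAPDH/POLR2A). Bidirectional fit vs DMSO baseline.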

[12] = read-out: ABC Transporter (ABCC2), ABCC2 (gene 1244); assay: LTEA_HepaRG_ABCC2: Life Technologies and Expression Analysis (LTEA) Assay for ABC Transporter (ABCC2) using HepaRG (AID 2283464)
Outline: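 qRT-PCR (TaqMan, Fluidigm array) read-out of ABCC2 mRNA, normalized to three housekeeping genes. Differentiated HepaRG cells were treated 48 h in serum-free induction medium with 8-point half-log series from 100 uM in 0.5% DMSO; curves fitted bidirectionally relative to DMSO.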

[13] = read-out: Broad substrate specificity ATP-binding cassette transporter ABCG2 (Homo sapiens) (UniProt Q9UNQ0); assay: LTEA_HepaRG_ABCG2: Life Technologies and Expression Analysis (LTEA) Assay for ABC Transporter (ABCG2) using HepaRG (AID 2283465)
Outline: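 HepaRG, 48 h exposure, 8-pt half-log series from 100 uM, 0.5% DMSO vehicle, duplicates. Readout: ABCG2 transcript by qRT-PCR (Fluidigm array), housekeeping-normalized; bidirectional curve fit relative to DMSO baseline.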

[14] = read-out: Tumor necrosis factor receptor superfamily member 6 (Homo sapiens) (UniProt P25445); assay: LTEA_HepaRG_FAS: Life Technologies and Expression Analysis (LTEA) Assay for Fas cell surface death receptor (FAS) using HepaRG (AID 2283447)
Outline: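 Differentiated HepaRG cells in serum-free induction medium were exposed 48 h to 8 half-log concentrations up to 100 uM in 0.5% DMSO, in duplicate. FAS mRNA was measured by qRT-PCR normalised to ACTB, GAPDH and POLR2A; bidirectional fit versus DMSO.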

[15] = read-out: CFLAR gene, CFLAR (gene 8837); assay: LTEA_HepaRG_CFLAR: Life Technologies and Expression Analysis (LTEA) Assay for CFLAR gene using HepaRG (AID 2283455)
Outline: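 qRT-PCR read-out (Fluidigm/TaqMan) of CFLAR mRNA, normalized to three housekeeping genes, in differentiated human HepaRG cells after 48 h chemical exposure; 8-point half-log series from 100 uM in 0.5% DMSO; bidirectional curve fitting versus DMSO.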

[16] = read-out: ABC Transporter (ABCB1), ABCB1 (gene 5243); assay: LTEA_HepaRG_ABCB1: Life Technologies and Expression Analysis (LTEA) Assay for ABC Transporter (ABCB1) using HepaRG (AID 2283460)
Outline: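 HepaRG, 48 h exposure, 8-pt half-log series from 100 uM, 0.5% DMSO vehicle, duplicates. Readout: ABCB1 transcript by Fluidigm TaqMan qRT-PCR, housekeeping-normalized; bidirectional curve fit vs DMSO baseline.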

[17] = read-out: growth arrest and DNA damage 45 (GADD45B), GADD45B (gene 4616); assay: LTEA_HepaRG_GADD45B: Life Technologies and Expression Analysis (LTEA) Assay for growth arrest and DNA damage 45 (GADD45B) using HepaRG (AID 2283461)
Outline: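 qRT-PCR read-out (Fluidigm TaqMan, housekeeping-normalized) of mRNA change in human HepaRG cells after 48 h chemical exposure; 8-point curve, top 100 uM, half-log steps, 0.5% DMSO vehicle; gain or loss fitted relative to DMSO baseline.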

[18] = read-out: Cyclin D2 (CCND2), CCND2 (gene 894); assay: LTEA_HepaRG_CCND2: Life Technologies and Expression Analysis (LTEA) Assay for Cyclin D2 (CCND2) using HepaRG (AID 2283449);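 note: CCND2 transcript measured by TaqMan qRT-PCR and normalised to three housekeeping genes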
Outline: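 HepaRG, 48 h dosing, 8-pt half-log curve from 100 uM, 0.5% DMSO; duplicate wells. Readout: CCND2 transcript by microfluidic qRT-PCR, housekeeping-normalised; bidirectional fit vs DMSO baseline.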

Measured: AC50

Broad substrate specificity ATP-binding cassette transporter ABCG2 (Homo sapiens), sequence (Q9UNQ0 whole entry, looked up): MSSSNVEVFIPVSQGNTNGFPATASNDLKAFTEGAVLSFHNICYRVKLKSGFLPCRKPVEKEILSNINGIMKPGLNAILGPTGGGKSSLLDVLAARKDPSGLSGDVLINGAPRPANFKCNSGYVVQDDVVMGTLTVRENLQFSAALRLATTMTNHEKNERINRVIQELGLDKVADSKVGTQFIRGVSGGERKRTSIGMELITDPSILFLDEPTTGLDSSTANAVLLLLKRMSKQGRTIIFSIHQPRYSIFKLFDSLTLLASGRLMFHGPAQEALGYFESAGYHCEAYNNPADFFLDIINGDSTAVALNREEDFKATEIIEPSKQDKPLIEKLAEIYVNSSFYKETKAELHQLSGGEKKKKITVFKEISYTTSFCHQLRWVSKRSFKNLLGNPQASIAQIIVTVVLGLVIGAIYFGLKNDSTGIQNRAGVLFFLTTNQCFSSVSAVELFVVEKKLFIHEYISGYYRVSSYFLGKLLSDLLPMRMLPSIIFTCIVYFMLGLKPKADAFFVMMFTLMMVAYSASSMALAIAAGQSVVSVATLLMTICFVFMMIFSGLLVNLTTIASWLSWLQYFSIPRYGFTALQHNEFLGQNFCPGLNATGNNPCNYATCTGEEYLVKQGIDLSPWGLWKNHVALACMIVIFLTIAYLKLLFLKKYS
Fatty acid synthase (Homo sapiens), sequence (P49327 whole entry, looked up): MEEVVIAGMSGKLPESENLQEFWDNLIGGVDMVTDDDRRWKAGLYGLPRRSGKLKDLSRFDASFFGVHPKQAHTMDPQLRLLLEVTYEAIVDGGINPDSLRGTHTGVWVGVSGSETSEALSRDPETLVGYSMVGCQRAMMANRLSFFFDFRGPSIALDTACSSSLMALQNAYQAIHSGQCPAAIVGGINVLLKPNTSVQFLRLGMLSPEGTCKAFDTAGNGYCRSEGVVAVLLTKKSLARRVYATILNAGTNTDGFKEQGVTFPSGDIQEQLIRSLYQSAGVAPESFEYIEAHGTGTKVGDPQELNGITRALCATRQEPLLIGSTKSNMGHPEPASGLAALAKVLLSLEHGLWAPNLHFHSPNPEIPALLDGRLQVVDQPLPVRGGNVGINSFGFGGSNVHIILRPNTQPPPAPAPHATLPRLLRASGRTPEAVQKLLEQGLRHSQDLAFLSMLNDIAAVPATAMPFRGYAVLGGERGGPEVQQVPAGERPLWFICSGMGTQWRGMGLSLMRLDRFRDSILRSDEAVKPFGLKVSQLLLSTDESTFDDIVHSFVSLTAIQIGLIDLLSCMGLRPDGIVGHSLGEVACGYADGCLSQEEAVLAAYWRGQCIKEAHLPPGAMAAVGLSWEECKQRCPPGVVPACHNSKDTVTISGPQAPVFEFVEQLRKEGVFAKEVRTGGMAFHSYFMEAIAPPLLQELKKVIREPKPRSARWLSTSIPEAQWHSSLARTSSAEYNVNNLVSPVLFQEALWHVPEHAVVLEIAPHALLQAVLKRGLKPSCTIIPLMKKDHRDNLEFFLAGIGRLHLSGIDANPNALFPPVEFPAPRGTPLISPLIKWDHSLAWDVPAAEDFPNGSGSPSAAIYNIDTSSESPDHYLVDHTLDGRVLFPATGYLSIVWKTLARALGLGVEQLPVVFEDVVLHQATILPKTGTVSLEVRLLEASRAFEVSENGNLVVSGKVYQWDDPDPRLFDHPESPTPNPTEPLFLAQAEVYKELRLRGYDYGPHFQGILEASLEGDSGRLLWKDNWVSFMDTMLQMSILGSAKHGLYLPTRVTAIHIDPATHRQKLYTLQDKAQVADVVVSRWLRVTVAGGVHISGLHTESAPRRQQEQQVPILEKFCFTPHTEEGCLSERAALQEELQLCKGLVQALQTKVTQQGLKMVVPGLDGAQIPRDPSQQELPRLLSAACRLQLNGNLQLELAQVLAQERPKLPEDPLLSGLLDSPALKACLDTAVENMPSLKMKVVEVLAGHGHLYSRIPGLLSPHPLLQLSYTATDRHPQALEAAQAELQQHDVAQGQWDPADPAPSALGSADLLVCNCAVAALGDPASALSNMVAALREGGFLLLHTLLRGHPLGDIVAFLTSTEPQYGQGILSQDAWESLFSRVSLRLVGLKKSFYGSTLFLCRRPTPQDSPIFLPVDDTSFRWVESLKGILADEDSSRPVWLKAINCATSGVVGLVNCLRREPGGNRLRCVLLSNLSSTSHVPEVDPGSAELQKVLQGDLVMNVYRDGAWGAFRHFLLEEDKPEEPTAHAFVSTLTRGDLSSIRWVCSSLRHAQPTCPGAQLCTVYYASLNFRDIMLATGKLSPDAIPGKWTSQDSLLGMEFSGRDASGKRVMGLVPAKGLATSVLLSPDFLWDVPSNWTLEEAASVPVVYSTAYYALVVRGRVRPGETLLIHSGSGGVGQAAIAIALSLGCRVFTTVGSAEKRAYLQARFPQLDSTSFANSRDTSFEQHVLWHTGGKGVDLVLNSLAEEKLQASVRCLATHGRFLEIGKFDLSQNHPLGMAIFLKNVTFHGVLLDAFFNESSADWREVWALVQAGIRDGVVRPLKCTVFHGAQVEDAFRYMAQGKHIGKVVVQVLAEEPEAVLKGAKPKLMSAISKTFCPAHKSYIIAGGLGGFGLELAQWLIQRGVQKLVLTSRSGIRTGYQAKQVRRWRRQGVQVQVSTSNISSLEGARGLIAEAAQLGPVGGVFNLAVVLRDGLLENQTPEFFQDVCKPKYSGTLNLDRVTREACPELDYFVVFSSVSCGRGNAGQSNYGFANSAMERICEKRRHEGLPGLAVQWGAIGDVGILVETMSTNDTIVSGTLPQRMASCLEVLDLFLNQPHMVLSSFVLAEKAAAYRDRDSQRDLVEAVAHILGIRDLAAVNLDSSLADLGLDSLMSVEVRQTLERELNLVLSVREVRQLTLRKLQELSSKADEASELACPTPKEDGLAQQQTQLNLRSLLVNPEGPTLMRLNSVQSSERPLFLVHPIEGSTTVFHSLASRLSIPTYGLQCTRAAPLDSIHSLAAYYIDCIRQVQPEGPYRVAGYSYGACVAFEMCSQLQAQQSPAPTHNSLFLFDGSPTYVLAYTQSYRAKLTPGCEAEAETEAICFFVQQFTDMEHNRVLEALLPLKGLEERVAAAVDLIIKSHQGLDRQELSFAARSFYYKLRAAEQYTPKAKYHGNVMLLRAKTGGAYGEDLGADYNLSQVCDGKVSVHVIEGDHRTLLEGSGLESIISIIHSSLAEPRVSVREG

CCNC(=O)NC(=O)C(C#N)=NOC
active: [6] 50 µM | [8] 0.361 µM | [10] 0.791 µM
not listed: [14] | [15] | [16] | [17] | [18]
inactive: all other assays above

COc1ccc(-c2ccccc2)cc1NNC(=O)OC(C)C
active: [6] 75.1 µM
not listed: [9] | [16] | [17] | [18]
inactive: all other assays above

CCOc1nc(F)cc2nc(S(=O)(=O)Nc3c(Cl)cccc3Cl)nn12
active: [11] 41.7 µM | [12] 7.91 µM
not listed: [15] | [17] | [18]
inactive: all other assays above

O=C(O)c1c(Cl)ccc2cc(Cl)cnc12
active: [8] 0.00381 µM
not listed: [9] | [16] | [18]
inactive: all other assays above

O=c1n(Cl)c(=O)n(Cl)c(=O)n1Cl
active: [6] 60.2 µM
not listed: [9] | [16] | [17]
inactive: all other assays above

Cc1ccc(N=CN(C)C=Nc2ccc(C)cc2C)c(C)c1
active: [6] 41.2 µM
not listed: [15] | [17] | [18]
inactive: all other assays above

CC(C)C1(C)N=C(c2ncccc2C(=O)O)NC1=O (configuration not stated)
not listed: [9] | [15] | [16] | [17] | [18]
inactive: all other assays above

COC(=O)NS(=O)(=O)c1ccc(N)cc1
not listed: [9] | [15] | [16] | [18]
inactive: all other assays above

COC(=O)c1c(C(F)F)nc(C(F)(F)F)c(C2=NCCS2)c1CC(C)C
active: [8] 0.0299 µM | [12] 50 µM
not listed: [9] | [15] | [16] | [17] | [18]
inactive: all other assays above
